# EP2 mod = EP2 receptor (human) modulation; EP2-expressing cells, cAMP HTRF FRET, PGE2 co-stimulation; induction, % at 25 µM; P43116; AID 940; actives 0.83% (n = 260,000);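 active = compounds whose cAMP rise, as percent of the full-agonist control response, exceeds 60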;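 also: rat C6 glioma line stably carrying human EP2 under a CMV promoter; the protocol text gives 20 µM as final concentration; 100% = response of wells given 1 µM PGE2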
# Arbovirus inh = blocks arbovirus infection; inhibition, % at 10 µM; arbovirus infection cell-based antiviral screen; actives 0.37% (n = 200,000); in the data active = inhibition above about 30%
# p97 inhibitor = inhibitors of human p97 ATPase. P55072. recombinant p97 ATPase, Kinase-Glo ATP luminescence, 3 h. inhibition, % at 8 µM. actives 0.42% (n = 220,000); in the data active = inhibition above about 15%;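 also: 0% = DMSO vehicle and 100% = wells lacking enzyme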
# Target sequence (P55072 whole entry, looked up): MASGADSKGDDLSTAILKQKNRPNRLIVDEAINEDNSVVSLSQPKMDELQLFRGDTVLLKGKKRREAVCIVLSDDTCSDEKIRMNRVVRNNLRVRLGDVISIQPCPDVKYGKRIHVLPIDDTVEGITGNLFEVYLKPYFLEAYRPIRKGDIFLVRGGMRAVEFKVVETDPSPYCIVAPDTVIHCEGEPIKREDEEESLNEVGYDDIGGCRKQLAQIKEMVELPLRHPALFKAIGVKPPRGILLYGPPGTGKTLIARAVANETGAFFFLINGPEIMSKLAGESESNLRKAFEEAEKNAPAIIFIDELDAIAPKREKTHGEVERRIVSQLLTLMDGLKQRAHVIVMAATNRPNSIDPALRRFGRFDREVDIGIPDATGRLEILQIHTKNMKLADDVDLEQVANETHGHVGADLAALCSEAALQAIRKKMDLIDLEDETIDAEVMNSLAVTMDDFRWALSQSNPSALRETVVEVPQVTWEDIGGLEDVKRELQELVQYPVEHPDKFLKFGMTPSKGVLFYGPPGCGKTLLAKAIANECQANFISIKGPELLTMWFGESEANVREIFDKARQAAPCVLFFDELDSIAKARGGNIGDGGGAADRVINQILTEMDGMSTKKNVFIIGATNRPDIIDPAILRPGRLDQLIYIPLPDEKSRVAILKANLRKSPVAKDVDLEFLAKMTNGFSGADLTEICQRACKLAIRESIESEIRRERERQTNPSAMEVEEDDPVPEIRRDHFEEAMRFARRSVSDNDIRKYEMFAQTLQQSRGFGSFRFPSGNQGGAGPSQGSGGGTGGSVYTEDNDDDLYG
# Hck Nef HTS = human Hck-Nef kinase inhibition; P08631; Recombinant Hck-YEEI plus Nef, Z-Lyte FRET kinase assay; inhibition, % at 20 µM; actives 0.68% (n = 220,000); AID 463187;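 active = Hck-Nef kinase inhibition above about 50%, limit read from the data; inactive = inhibition below that limit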;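 also: 0% = DMSO with Hck plus Nef and 100% = Hck alone without Nef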
# PGE2 EP2 inh = blocks the human prostaglandin E2 receptor EP2; C6 glioma cells expressing human EP2, cAMP TR-FRET; cells stimulated with saturating PGE2; P43116; AID 1422; inhibition, % at 25 µM; actives 0.52% (n = 260,000);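 active = percent inhibition above 40 after rounding to a whole number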;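 also: rat C6 glioma host cells with rolipram phosphodiesterase inhibitor present; the protocol text gives 20 µM as final concentration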
# p97 inh conf = human p97 ATPase inhibition, confirmation; recombinant p97 ATPase, Kinase-Glo ATP luminescence; shares compounds with p97 inhibitor; inhibition, % at 8 µM; actives 44% (n = 760);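 active = percent inhibition of p97 ATPase above a set limit, the primary screen's mean plus 3 SD, cut at about 15% in these data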;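 also: 0% = DMSO wells and 100% = wells lacking p97 protein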
# Hck Nef conf = Hck-Nef kinase inhibition, confirmation; shares compounds with Hck Nef HTS; Recombinant Hck-YEEI:Nef, Z-Lyte FRET kinase assay; calls only at 10 µM; actives 28% (n = 1,300);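 active = average inhibition of at least 50%, with Z-scores no higher than 3 in both the phospho-tyrosine peptide and fluorescence counterscreens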
# Active calls of the source: *; i = inactive; nt = no result given; + = active, no number. The list is not random: actives were taken first. Their share in the collection is about 2.4%.
SMILES,EP2 mod,Arbovirus inh,p97 inhibitor,Hck Nef HTS,PGE2 EP2 inh,Hck Nef conf,others
CCOC(=O)C1=C(C)Nc2ncnn2C1c1ccc(C#N)cc1 (stereo unspecified),-14,nt,nt,nt,5,nt,
O=c1c2c([nH]c3ccccc13)CCC2,-16,nt,nt,nt,9,nt,
Cc1ccccc1C(=O)Nc1nc2c(C)csc2c(=O)s1,-20,nt,39*,78*,19,i,p97 inh conf=37*
Cc1cc2n(n1)C(c1ccccc1C(F)(F)F)Nc1ccccc1-2 (stereo unspecified),28,nt,nt,nt,6,nt,
COC(=O)c1c(NC(=O)c2ccc(C)cc2)sc(C(=O)Nc2cccc(OC)c2)c1C,17,nt,nt,nt,11,nt,
Cc1ccc(C(=O)N2CCc3ccccc3C2)c(F)c1F,-8,nt,nt,nt,7,nt,
CCn1c(C)nc2cc(C(=O)N/N=C/c3ccc(O)c(O)c3O)ccc21,31,-5,8,75*,10,+,
O=C(COc1ccc(Cl)cc1)N1CCN(C(=O)c2cccc3ccccc23)CC1,-76,nt,nt,nt,11,nt,
CC(C)(C)n1nc(-c2ccc(F)cc2)c2c(N)ncnc21,-7,-7,4,109*,16,+,
Nc1cccc2c1C(=O)N(C(=O)/C=C/c1cccc(F)c1)C2=O,-60,1,2,16,14,nt,
CSc1nc(-c2ccc(Cl)cc2)nn1S(=O)(=O)c1ccc(Cl)cc1,51,7,3,9,12,nt,
Fc1ccc(CSc2ncnc3sc4c(c23)CCCC4)cc1,40,13,3,1,6,nt,
CCn1nc2c(C)cc3ccc(OC)cc3n2c1=O,3,nt,nt,nt,nt,nt,
CN(Cc1ccccc1)c1nc(N)c([N+](=O)[O-])c(NCc2ccccc2)n1,20,36*,7,5,1,nt,
O=c1c2c(-c3cccs3)csc2ncn1-c1ccccc1,15,-20,7,-9,6,nt,
CCCCOc1ccc(Br)cc1/C(C)=N/NC1=NCCN1,-27,-36,-2,8,16,nt,
Clc1ccc2[nH]c3c(c2c1)CCc1cn[nH]c1-3,-58,-26,2,60*,32,+,
O=C(OCc1ccc(Cl)cc1)c1cccnc1Cl,-34,1,6,11,13,nt,
Cc1cc(C)c2c(N=CN(C)C)c(C(=O)N3CCN(c4ncccn4)CC3)sc2n1,-1,16,5,2,11,nt,
CCC(=O)Nc1ccc(NC(=O)c2ncoc2-c2cccs2)cc1C,-33,nt,nt,nt,6,nt,
O=C(Nc1ccc(Nc2ccncc2)cc1)c1ccc(Nc2ccnc3ccc([N+](=O)[O-])cc23)cc1,56,nt,34*,-163,15,nt,p97 inh conf=24*
Cc1cc(=O)[nH]c2ccc(Cl)cc12,13,-8,16*,-2,10,nt,p97 inh conf=3
CSC1=C(C#N)C(=O)NC(c2ccc(Cl)cc2)S1 (stereo unspecified),-51,nt,18*,19,11,nt,p97 inh conf=31*
c1cncc(-c2nc(NCc3ccc4c(c3)OCO4)c3ccccc3n2)c1,-18,nt,17*,7,4,nt,p97 inh conf=21*
Cc1ccc(NC(=S)NC(=O)/C=C/c2ccco2)c(O)c1,-30,-2,1,85*,10,+,
SMILES,EP2 mod,Arbovirus inh,p97 inhibitor,Hck Nef HTS,PGE2 EP2 inh,Hck Nef conf,others
CC(C)COP(=O)(OCC(C)C)C(Nc1ccccc1)c1ccc(F)cc1 (stereo unspecified),44,-9,3,4,2,nt,
CCOC(=O)Cc1c(C)c2c(O)cc(O)cc2oc1=O,39,-10,2,50*,16,i,
CCOC(=O)/C(C(N)=NCCO)=C(/O)c1ccccc1,3,10,24*,-1,13,nt,p97 inh conf=4
CCCn1c(=O)c(C(=O)NCCCl)c(O)c2ccccc21,37,nt,nt,nt,8,nt,
C(=N\NC(=Nc1ccccc1)c1ccccn1)/c1ccccn1,7,-33,8,1,10,nt,
OC(CNCCc1ccccc1)c1ccccc1 (stereo unspecified),2,10,3,-1,-1,nt,
O=c1cc(-c2ccc(O)c(-c3c(O)cc(O)c4c(=O)cc(-c5ccc(O)cc5)oc34)c2)oc2cc(O)cc(O)c12,11,-7,41*,53*,8,+,p97 inh conf=64*
N=C1/C(=C\c2ccc(-c3cc(Cl)cc(Cl)c3)o2)C(=O)N=C2SC=C(c3ccccc3)N12,-11,-9,7,5,8,nt,
CN(C)CCC1Sc2ccccc2Oc2ccccc21 (stereo unspecified),-5,-6,1,1,11,nt,
O=C(N/N=C/c1coc2ccccc2c1=O)c1cc(O)cc(O)c1,12,3,30*,63*,8,+,p97 inh conf=33*
CCC(c1nnnn1C(C)(C)C)N(Cc1ccc(OC)cc1)Cc1cc2cc(C)cc(C)c2[nH]c1=O (stereo unspecified),-3,nt,nt,nt,7,nt,
COc1ccc2c(c1)NC1(CCN(C(=O)CCn3nc(C)cc3C)CC1)c1cccn1-2,-52,nt,nt,nt,12,nt,
Cc1ccc(F)cc1NC(=O)c1cc2nc(-c3ccco3)cc(C(F)(F)F)n2n1,6,nt,nt,nt,15,nt,
N#Cc1ccc(CSc2nnc(NC(=O)c3ccc4ncsc4c3)s2)cc1,10,-7,2,68*,6,i,
NC(=O)c1ccc(N=Nc2c(O)c3ccccc3[nH]c2=O)cc1,-21,nt,3,-16,14,nt,
CC(C)[C@H](Cn1nnc2ccccc21)NC(=O)c1cscn1,-21,nt,nt,nt,nt,nt,
COC(=O)COc1ccc(=O)n(-c2ccccc2)n1,-18,2,18*,3,12,nt,p97 inh conf=5
O=C(c1ccccn1)N1N=C2/C(=C/c3ccccc3)CCCC2C1c1ccccc1 (stereo unspecified),53,-15,4,1,10,nt,
CCCc1nc2c(=O)n(C)c(=O)nc-2n(C)n1,-34,-21,32*,-11,12,nt,p97 inh conf=29*
C=CCn1cc(/C=C2/NC(=O)NC2=O)c2ccccc21,-12,nt,6,61*,6,i,
COc1ccc(-c2cnnc(N/N=C/c3ccc(O)c(O)c3)n2)cc1,0,-26,4,8,9,nt,
CN(C)c1ccc2c3c(cccc13)C(=O)N(c1ccc(O)cc1)C2=O,-1,nt,nt,nt,13,nt,
O=[N+]([O-])c1ccccc1NC(=S)N/N=C/c1ccc(O)c(O)c1,-37,-11,19*,87*,10,i,p97 inh conf=22*
N#C/C(=C\c1ccc([N+](=O)[O-])o1)c1nc2ccccc2[nH]1,-11,-37,21*,2,69*,nt,p97 inh conf=36*
C=CCNC(=O)c1c(NC(=O)c2ccccc2C)sc2c1CCCC2,21,nt,nt,nt,9,nt,
CCn1c(SCC(=O)c2ccccc2F)nnc1-c1ccco1,-23,nt,nt,nt,9,nt,
CCC(=O)Nc1cccc(-c2cn3ccsc3n2)c1,5,-3,15*,0,20,nt,p97 inh conf=10
COc1ccc2cc(CN(CCO)C(=S)Nc3ccc(F)cc3)c(=O)[nH]c2c1,-95,nt,nt,nt,17,nt,
